Experimental data reported in the supplement of paper PMC9492666.
Structures can show the parent of a compound that is named as a salt.

Legend:
HCC1937 = assay: relative cell viability, compound alone, vs DMSO (fraction of DMSO control); higher = less growth inhibition; conditions: 72 h
MDA-MB-231 = assay: as above; conditions: 72 h
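Further: viability read out with the CCK-8 kit in 96-well plates, screening a set of 303 compounds acting on lipid metabolism targets.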

SMILES	relative cell viability (HCC1937)	relative cell viability (MDA-MB-231)
CC(C)(Oc1ccc(C(=O)c2ccc(Cl)cc2)cc1)C(=O)O [Fenofibric acid]	0.686	0.842
O=c1ccc2cc(O)c(O)cc2o1 [Esculetin]	0.673	0.672
C[C@@H](Nc1nc(N[C@H](C)C(F)(F)F)nc(-c2cccc(Cl)n2)n1)C(F)(F)F [Vorasidenib]	0.708	0.914
CCCCC[C@H](O)CC(=O)CCc1ccc(O)c(OC)c1 [6-Gingerol]	0.646	0.862
COc1ccc(Nc2ccn(-c3ccccc3)n2)cc1	0.868	1
CN(C)CCOC(=O)COc1ccc(Cl)cc1 [Meclofenoxate hydrochloride]	0.782	0.933
O=C(c1ccc(NS(=O)(=O)c2cccc3cccnc23)cc1)N1CCN(CC2CC2)CC1 [Mitapivat]	0.95	0.935
CC(C)c1nc(N(C)S(C)(=O)=O)nc(-c2ccc(F)cc2)c1/C=C/[C@@H](O)C[C@@H](O)CC(=O)O [Rosuvastatin]	0.633	0.871
O=C(O)C(=O)Nc1sc2c(c1C(=O)O)CCNC2	1.01	0.872
COc1ccc2c(c1)CCC1C2CCC2(C)C(NCCCCCCN3C(=O)C=CC3=O)CCC12 (stereo not drawn)	0.699	0.806
CC[C@H](C)C(=O)O[C@H]1C[C@H](O)C=C2C=C[C@H](C)[C@H](CC[C@@H](O)C[C@@H](O)CC(=O)O)[C@H]21 [Pravastatin sodium]	0.918	0.964
CC1(C)C[C@H]2C3=CC[C@@H]4[C@@]5(C)CC[C@H](O)[C@@](C)(CO)[C@@H]5CC[C@@]4(C)[C@]3(C)C[C@H](O)[C@@]2(CO)[C@@H](O)[C@@H]1O [Gymnemagenin]	1.13	1.04
O=C1C(SCCO)=C(SCCO)C(=O)c2ccccc21	0.777	0.875
O=c1c(O[C@@H]2O[C@H](CO)[C@@H](O)[C@H](O)[C@H]2O)c(-c2ccc(O)cc2)oc2cc(O)cc(O)c12 [Astragalin]	0.937	0.984
CCCCCCCCCCC#CC#CCCCCCCCCC(=O)O [10,12-Tricosadiynoic acid]	0.712	0.911
COc1ccc(-c2cc(=O)c3c(O)c(OC)c(O)cc3o2)cc1OC [Eupatilin]	0.622	0.739
O=S(=O)(O)c1ccc2cc(N=Nc3cc(S(=O)(=O)O)c4cccnc4c3O)ccc2c1	0.987	0.851

SMILES	relative cell viability (HCC1937)	relative cell viability (MDA-MB-231)
CC1(N)CCN(c2cnc(-c3cccc(Cl)c3Cl)c(N)n2)CC1 [SHP099 hydrochloride]	0.768	1.02
Cn1c2cc([S+](C)[O-])sc2c2cnn(Cc3cccc(N)c3)c(=O)c21 (stereo not drawn)	0.688	0.96
CC(C)c1cc(C(C)C)c(CC(=O)NS(=O)(=O)Oc2c(C(C)C)cccc2C(C)C)c(C(C)C)c1 [Avasimibe]	0.707	0.832
O=c1oc2ccccc2cc1O [3-Hydroxycoumarin]	1.02	1.05
COc1ccc2[nH]cc(CCNC(C)=O)c2c1 [Melatonine]	0.76	0.783
CC(=O)Nc1nc(C)c(S(=O)(=O)Nc2ccc(C(O)(C(F)(F)F)C(F)(F)F)cc2)s1	1.29	1.24
O=C(NC1CCN(CCCCC2(C(=O)NCC(F)(F)F)c3ccccc3-c3ccccc32)CC1)c1ccccc1-c1ccc(C(F)(F)F)cc1 [Lomitapide]	0.293	0.695
C=C(C)[C@@H]1CCC2=CC(=O)C[C@@H](C)[C@]2(C)C1 [Nootkatone]	0.882	1.02
CCCCCCCCCCOc1ccc(C(=O)Nc2cc(C(=O)NCCCC)ccc2SC)cc1	1.02	1.06
CCCc1c(-c2ccccc2)[nH]n(-c2ccccn2)c1=O [APX-115 free base]	0.838	0.835
CC(C)(C)c1ccc(-c2nc3ccccc3[nH]2)cc1	0.728	0.612
Nc1ncnc2c1ncn2[C@@H]1O[C@H](COP(=O)(O)O)[C@@H](O)[C@H]1O [Adenosine 5'-monophosphate]	0.663	0.81
O=C(NCCS(=O)(=O)c1ccc(C(F)(F)F)cn1)c1ccc(Cl)cc1	0.749	0.901
C[C@H](CCCC(C)(C)O)[C@H]1CC[C@H]2[C@@H]3CC=C4C[C@@H](O)CC[C@]4(C)[C@H]3CC[C@]12C [25-Hydroxycholesterol]	0.982	0.89
CCCCCCCCCCCCCCCC(=O)NCCO [Palmidrol]	1.39	1.13
COC(=O)CN(c1ccc(CN(c2ccc(OCc3ccc(C)cc3)c(C(=O)OC)c2)S(=O)(=O)Cc2ccccc2)cc1)S(C)(=O)=O	0.894	0.921
CC1(C)CC[C@]2(C(=O)O[C@@H]3O[C@H](CO)[C@@H](O)[C@H](O)[C@H]3O)CC[C@]3(C)C(=CC[C@@H]4[C@@]5(C)CC[C@H](O[C@@H]6O[C@H](C(=O)O)[C@@H](O)[C@H](O)[C@H]6O)C(C)(C)[C@@H]5CC[C@]43C)[C@@H]2C1 [Chikusetsusaponin IVa]	1.02	0.966
